Pf growth 48h = inhibits P. falciparum growth in the first generation, 48 h; actives 5.9% (n = 310,000); AID 504832; P. falciparum luciferase growth in erythrocytes, 48 h; Potency, µM (doses to about 28.7 µM), hits mostly inhibitors; active = well fitted inhibition curve with a large enough effect; inconclusive = small, poorly fitted or top-dose-only effect, or another doubt; inactive = no such curve, though single readings can be large or run the other way
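Luminescence readout; reporter = integrated firefly luciferase in P. falciparum. RBC culture at 2% hematocrit, 0.1% parasitemia final, 37 C/5% CO2; decreased signal taken as growth inhibition.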
NS1 inh = inhibitors of influenza NS1 protein function | Potency, µM (series often up to 46.1 µM) | actives 0.4% (n = 270,000) | AID 2326; also: actives are rising curves; nearly all actives have a fitted effect of over 50% in size
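Read-out: OD600 growth recovery of NS1-expressing budding yeast. Cells grown overnight at 30C in -URA glucose medium, washed, resuspended and diluted 1:100 in 2% galactose assay medium, pH 6.0. Same strain lacking NS1 served as positive control.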
SARS PLP yeast = blocks SARS-CoV papain-like protease in a yeast assay | Potency, µM (doses to about 32.9 µM), usual class: activators | S. cerevisiae expressing SARS-CoV PLpro, growth rescue | actives 0.19% (n = 330,000); also: nearly all actives have a fitted effect of over 55% in size
Pf growth 96h = inhibits malaria parasite growth, 96 h; Potency, µM (series often up to 28.7 µM), usual class: inhibitors; actives 6.9% (n = 320,000); P. falciparum luciferase reporter growth, 96 h; AID 504834; active = well fitted inhibition curve with a large enough effect; inconclusive = small, poorly fitted or top-dose-only effect, or another doubt; inactive = no such curve, though single readings can be large or run the other way
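Infected RBCs, 2% Hct / 0.05% parasitemia final; luciferase-reporter P. falciparum; cpd 96 h, 37 C, 5% CO2; luciferase detection reagent; luminescence.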
Large screens that a line does not name were inactive. This is a sample that favours compounds with a hit; in the whole collection about 10% have one here. Unless noted, calls follow the shape of the full dose curve.

CC(C)c1ccc(OCC(=O)NC2CC(C)(C)NC(C)(C)C2)c(Br)c1	Pf growth 48h inconclusive
Cc1ccc(-c2csc3ncnc(NCCN4CCOCC4)c23)cc1	Pf growth 48h 13µM, Pf growth 96h 10µM
Cc1ccc(N(C(=O)c2csnn2)C(C(=O)NC2CCCCC2)c2cccnc2)cc1 (stereo unspecified)	none
Nc1nc(SCC(=O)Nc2ccccc2)nc2nc3c(cc12)CCCC3	NS1 inh inconclusive
C=CCn1c(SCC(=O)c2c(N)n(C3CC3)c(=O)[nH]c2=O)nnc1-c1ccc(OC)cc1	Pf growth 48h inconclusive, Pf growth 96h inconclusive (no result: NS1 inh)
CN(C)c1cc[n+](CC(=O)Nc2ccc(OC(F)F)cc2)cc1	Pf growth 48h 2.33µM, Pf growth 96h 0.465µM
CC(C)CNS(=O)(=O)c1ccc(CCC(=O)Nc2ccc3c(c2)OCCO3)cc1	Pf growth 48h 12µM
C=CCn1c(COc2ccccc2)nc2ccccc21	none
COc1ccc(NC(=O)c2cc(-c3ccccc3)nc3c2cnn3C(C)C)c(OC)c1	Pf growth 48h 12µM, Pf growth 96h inconclusive (no result: NS1 inh)
CCCc1ccc(Oc2cn[nH]c2-c2ccc(O)c(C)c2O)cc1	Pf growth 96h 10µM
COc1ccc(O)c(C(=O)c2cc(C(=O)NCCc3ccccc3)c(=O)n(CCc3ccccc3)c2)c1	Pf growth 48h inconclusive, NS1 inh inconclusive, Pf growth 96h inconclusive
Cn1c(SC2=CS(=O)(=O)c3ccccc32)nc2ccccc21	Pf growth 48h 5.2µM
O=C(CCCSc1ccc(Cl)cc1)Nc1cc(S(=O)(=O)N2CCOCC2)ccc1O	Pf growth 48h inconclusive, Pf growth 96h 8.3µM (no result: NS1 inh)
CCCCCN1CC(=O)N2[C@@H](Cc3c([nH]c4ccccc34)C2(C)C)C1=O	Pf growth 48h inconclusive, Pf growth 96h inconclusive
CC(C)CCN(C(=O)C1=COCCO1)c1c(N)n(Cc2ccccc2)c(=O)[nH]c1=O	none (no result: NS1 inh)
O=S(=O)(c1ccc2c(c1)OCCO2)N1CCN(c2ncnc3sccc23)CC1	Pf growth 48h inconclusive (no result: NS1 inh)
COc1ccc(N(C)C(=O)c2cn(CC(C)C)c(=O)c3cc(OC)c(OC)cc23)cc1	none
Cc1ccc(NC(=O)Cc2ccc([N+](=O)[O-])cc2)c(Br)c1	none
C=CC[C@@H](CC(=O)NCCO)C(=O)N[C@@H](C)COC(=O)[C@@H](CC=C)Cc1ccc(F)cc1	none (no result: Pf growth 48h, NS1 inh, Pf growth 96h)
O=C1[C@@H]2Cc3c([nH]c4ccccc34)[C@@H](c3ccccc3)N2C(=O)[C@@H]2Cc3c([nH]c4ccccc34)[C@@H](c3ccccc3)N12	Pf growth 48h inconclusive, NS1 inh inconclusive, Pf growth 96h 2.6µM
CN1CCC(N(C)C(=O)c2ccc(Cl)c(S(=O)(=O)N3CCc4ccccc43)c2)CC1	none (no result: Pf growth 48h, NS1 inh, Pf growth 96h)
COc1cccc(NC(=O)CN(C)C(=O)c2cccnc2Nc2cccc(C(F)(F)F)c2)c1	Pf growth 48h 9.3µM, Pf growth 96h inconclusive (no result: NS1 inh)
COc1ccccc1OCCOCCOc1c(C)cc(C)cc1Br	Pf growth 96h 2.9µM
CCCCn1c(N)c(N(Cc2ccccc2OC)C(=O)CN2C(=O)NC3(CCCC3)C2=O)c(=O)[nH]c1=O	none (no result: NS1 inh)
COC(=O)c1cccc(NC(=O)/C(=C\c2ccccc2)NC(=O)c2ccccc2Cl)c1	Pf growth 96h inconclusive
COC(=O)C1=C(C)N(Cc2ccccc2)C(=NCc2cccc(Cl)c2)N[C@H]1c1cccc(F)c1	Pf growth 48h 8.3µM, Pf growth 96h inconclusive
Cc1ccc(COc2ccsc2-c2n[nH]c(=S)n2C)cc1	none
CCN1CCN(c2nc(-c3ccccc3)nc3ccccc23)CC1	Pf growth 48h inconclusive, Pf growth 96h inconclusive
Ic1ccccc1CN[C@@H]1C2CCN(CC2)[C@@H]1C(c1ccccc1)c1ccccc1	Pf growth 48h 2.62µM, Pf growth 96h 2.94µM (no result: NS1 inh, SARS PLP yeast)
CCOc1ccc(NC(=O)CN(C)C(=O)CC2OC(=O)c3ccccc32)cc1OCC (stereo unspecified)	Pf growth 48h inconclusive (no result: NS1 inh)
COc1ccc(CNC(=O)COc2ccc(S(=O)(=O)N3CCCCC3)cc2Cl)cc1	Pf growth 48h 13.1µM
CC(=O)N1CCN(C(=O)c2ccc(S(=O)(=O)Nc3ccccc3F)cc2)CC1	none (no result: NS1 inh)
O=C1CN(C(=O)CCCc2c[nH]c3ccccc23)c2ccccc2N1	Pf growth 48h 9.28µM, NS1 inh inconclusive (no result: Pf growth 96h)
CN1CCN(c2nc3c(c(=O)[nH]c(=O)n3C)n2CC(N)=O)CC1	Pf growth 48h inconclusive, Pf growth 96h 13µM
Cn1c(CN2CCCCC2)nc2cc(NC(=O)c3cccs3)ccc21	Pf growth 48h 10µM
CNC(=O)C1CC(=O)N(Cc2ccccc2)C(=Nc2ccc(OC)cc2)S1 (stereo unspecified)	Pf growth 48h inconclusive
